This is part of a sample that, as a whole, favours compounds with a hit. Of some 83,000 tested, about 20% had one in any assay.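 In brief: 96-well plates, 48 h treatment, single concentration, percent growth endpoint.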 Unmarked numbers belong to inactive results. Activity calls are given as the source filed them. Rule for the calls: active = growth percent below 10; inactive = the rest.

Some test systems named below: NCI-H23 lung; NCI-H226 lung; NCI-H322M lung; HOP-62 NSCLC; NCI-H460 lung; HOP-92 NSCLC; NCI-H522 lung; A549/ATCC NSCLC; 786-0 renal; COLO 205 colon.
Common to all, as to experiment: NCI-60 one-dose screen, 48 h (100 = growth as untreated, 0 = no growth, -100 = all killed)
What all share (settings): 10 µM

In the case of `C=CCNCCCN1C(=O)c2ccc3c4c(ccc(c24)C1=O)C(=O)N(CCCNCC=C)C3=O`, the growth with NCI-H23 lung was -55.6% (active); in the experiment on NCI-H226 lung it was -30.8% (active); with NCI-H322M lung, -48.3% (active); in the experiment with HOP-62 NSCLC it was -53% (active); in the experiment with NCI-H460 lung, -56.7% (active); in the experiment on HOP-92 NSCLC it was -21.6% (active). For the same compound, the growth in the experiment on NCI-H522 lung is -77.3% (active); in the experiment on A549/ATCC NSCLC, -73.6% (active); in the experiment with 786-0 renal it was -31% (active); with COLO 205 colon it was -86.8% (active).

With `CC(CNC(Cc1ccccc1)c1ccccc1)NC(Cc1ccccc1)c1ccccc1` (stereo not given), the growth in the experiment on NCI-H23 lung was 30.3%; with NCI-H226 lung it was 34.8%; in the experiment with NCI-H322M lung, 77.7%; in the experiment with HOP-62 NSCLC, 39.9%; in the experiment on NCI-H460 lung, 8.03% (active); in the experiment on HOP-92 NSCLC, -0.172% (active). The growth is 9.37% (active) in the experiment with NCI-H522 lung, 46.8% in the experiment on A549/ATCC NSCLC, 50.2% in the experiment with 786-0 renal and 9.3% (active) with COLO 205 colon.

On to `Cc1ccc2c(c1)-c1cc(C)nn1-c1ccc(C#N)cc1O2`, for which the growth was 78.2% in the experiment on NCI-H23 lung; 75.4% in the experiment on NCI-H226 lung; 81.5% in the experiment with NCI-H322M lung; 51.6% in the experiment on HOP-62 NSCLC; 60.5% in the experiment with NCI-H460 lung; 69.1% in the experiment on HOP-92 NSCLC. Moreover, the growth with NCI-H522 lung was 15.2%; in the experiment on A549/ATCC NSCLC, 51.6%; in the experiment on 786-0 renal it was 86.4%; in the experiment on COLO 205 colon, 66.3%.

As to `O=C1NN(c2ccccc2)C(c2cccnc2)=N/C1=C\c1cccnc1`, the growth with NCI-H23 lung was 89.4%; with NCI-H226 lung it was 80.8%; in the experiment on NCI-H322M lung it was 84.9%; with HOP-62 NSCLC, 92%; in the experiment on NCI-H460 lung it was 95.2%; in the experiment on HOP-92 NSCLC, 99%. The growth with NCI-H522 lung is 105%; in the experiment on A549/ATCC NSCLC, 112%; in the experiment on 786-0 renal, 98.8%; with COLO 205 colon, 105%.

For `CCCCCCCCCCCCCCCC(=O)N1CCN(C)CC1`, the growth with NCI-H23 lung was 85.1%; in the experiment with NCI-H226 lung, 106%; in the experiment on NCI-H322M lung, 71.3%; in the experiment with HOP-62 NSCLC it was 89%; in the experiment with NCI-H460 lung, 68.6%; with HOP-92 NSCLC, 31.7%. The growth was 17.1% with NCI-H522 lung, 95.5% in the experiment with A549/ATCC NSCLC, 86% with 786-0 renal and 68.6% with COLO 205 colon.

As to `Fc1cc(-c2ncc(-c3cc(F)c(F)c(F)c3)c(NC3CCCCCC3)n2)cc(F)c1F`, the growth with NCI-H23 lung is 102%; in the experiment with NCI-H226 lung, 95.9%; with NCI-H322M lung, 102%; in the experiment on HOP-62 NSCLC, 122%; in the experiment on NCI-H460 lung, 102%; in the experiment with HOP-92 NSCLC it was 88.8%. Also, the growth with NCI-H522 lung is 120%; in the experiment on A549/ATCC NSCLC it was 85.6%; with 786-0 renal it was 98.3%; in the experiment with COLO 205 colon it was 115%.

For the compound `COc1c(-c2c3sc(=O)[nH]c3nc3c2c(=O)[nH]n3C(C)C)cc2c(c1OC)OCO2`, the growth in the experiment with NCI-H23 lung was 100%; in the experiment with NCI-H226 lung, 85.8%; in the experiment on NCI-H322M lung it was 92.2%; in the experiment on HOP-62 NSCLC, 94.5%; in the experiment with NCI-H460 lung, 107%; in the experiment with HOP-92 NSCLC it was 72.2%. Moreover, the growth in the experiment with NCI-H522 lung is 86%; in the experiment on A549/ATCC NSCLC, 95.8%; in the experiment with 786-0 renal, 86.5%; in the experiment on COLO 205 colon it was 117%.

As for `COc1ccccc1CNCCCN1C(=O)c2ccc3c4c(ccc(c24)C1=O)C(=O)N(CCCNCCNCCCN)C3=O`, the growth in the experiment with NCI-H23 lung was 6.85% (active); in the experiment on NCI-H226 lung it was 39.9%; in the experiment with NCI-H322M lung, 27.9%; with HOP-62 NSCLC, 40.4%; in the experiment with NCI-H460 lung it was 6.29% (active); with HOP-92 NSCLC it was 66.3%. For the same compound, the growth in the experiment on NCI-H522 lung is -0.0156% (active); in the experiment on A549/ATCC NSCLC, 6.04% (active); in the experiment with 786-0 renal it was 45.4%; with COLO 205 colon it was -59.4% (active).

`O=C1/C(=C/c2ccc(O)cc2)CSc2ccc(Cl)cc21`: the growth is 91.3% with NCI-H23 lung; 82.2% in the experiment on NCI-H226 lung; 92.3% in the experiment on NCI-H322M lung; 90.9% with HOP-62 NSCLC; 96.5% with NCI-H460 lung; 75.6% in the experiment on HOP-92 NSCLC. The growth in the experiment with NCI-H522 lung is -26.2% (active); with A549/ATCC NSCLC, 86.7%; in the experiment on 786-0 renal, 85.5%; with COLO 205 colon, 108%.

As to `COC(=O)c1cnc2c(c1)Oc1ccccc1-c1ccnn1-2`, the growth with NCI-H23 lung is 95.8%; in the experiment on NCI-H226 lung it was 83.9%; in the experiment on NCI-H322M lung, 105%; with HOP-62 NSCLC it was 92.5%; in the experiment with NCI-H460 lung, 104%; in the experiment on HOP-92 NSCLC, 86.9%. Further, the growth with NCI-H522 lung was 80.3%; in the experiment with A549/ATCC NSCLC, 86.3%; in the experiment on 786-0 renal, 90.6%; in the experiment on COLO 205 colon it was 101%.

Source of the values: PubChem BioAssay (NCI).
